Records with an inconclusive call do not appear. Calls of active or inactive are those of the source. Unless noted, calls follow the shape of the dose curve; as a rule, active = well fitted curve in the direction sought with a large enough effect in the repeat runs; inconclusive = weak or mixed curves; inactive = no such curve, though single readings can be large; an effect the other way counts as inactive or inconclusive.
Tests used:
[1] = qHTS assay to identify small molecule agonists of the NFkB signaling pathway (AID 1159509; active = well fitted curve in the direction sought with a large enough effect in the signal ratio in the repeat runs, not every such curve was filed as active; the % refers to the signal ratio; also: series mostly up to about 61 µM; % is scaled to controls: 0 for no effect and ±100 for the full control effect)
Method in brief: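 Agonist activity was read as beta-lactamase-driven FRET change (460 and 530 nm emission, 405 nm excitation) following 1.5 hr substrate loading at room temperature. Beforehand, ME-180 NFkB-bla reporter cells were treated with compounds for 5 hr at 37 C.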

[2] = qHTS assay to identify small molecule agonists of the NFkB signaling pathway - cell viability counter screen (AID 1159515; calls by dose curve; also: series mostly up to about 61 µM; % is scaled to controls: 0 for no effect and ±100 for the full control effect; nearly all actives have a fitted effect of over 55% in size)
Method in brief: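 Parallel cytotoxicity counter screen in ME-180 cells carrying an NFkB-response-element beta-lactamase reporter, 2,000 cells/well. Compound exposure lasted 5 hr at 37 C, 5% CO2. Cell viability was quantified by CellTiter-Glo luminescence.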

[3] = qHTS assay to identify small molecule agonists of the endoplasmic reticulum stress response signaling pathway (AID 1159516; active = well fitted activation curve with a large enough effect in the signal ratio in the repeat runs, not every such curve was filed as active; the % refers to the signal ratio; also: % is scaled to controls: 0 for no effect and ±100 for the full control effect)
Method in brief: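 Using a HeLa line with an ESRE-driven beta-lactamase gene, agonist activity was measured by FRET substrate fluorescence (460 and 530 nm emission) after cells were treated with compounds for 5 hr at 37 C and 5% CO2.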

[4] = qHTS assay to identify small molecule agonists of the endoplasmic reticulum stress response signaling pathway - cell viability counter screen (AID 1159517; calls by dose curve;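 also: HeLa cells carrying an ER stress response element beta-lactamase reporter; series mostly up to about 61 µM; % is scaled to controls: 0 for no effect and ±100 for the full control effect; nearly all actives have a fitted effect of over 50% in size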)
Method in brief: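 Cpd-treated ESRE-bla HeLa (5 hr, 37 C) → LiveBLAzer 2 hr RT → CellTiter-Glo 30 min RT → luminescence.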

[5] = biological target: Nuclear receptor ROR-gamma (Homo sapiens) (UniProt P51449); test: qHTS assay to identify small molecule antagonists of the retinoid-related orphan receptor gamma (ROR-gamma) signaling pathway (AID 1159521;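 also: CHO cells with doxycycline inducible ROR-gamma driving an RORE luciferase reporter; top concentration of the series differs between compounds; % is scaled to controls: 0 for no effect and ±100 for the full control effect; nearly all actives have a fitted effect of over 50% in size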)
Method in brief: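 Readout: ONE-Glo luciferase luminescence, 30 min at room temperature. System: Tet-on RORγ CHO, RORE-LUC. Sequence: compound 2 h, doxycycline 1 uM final, 16 h at 37 C.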

[6] = qHTS assay to identify small molecule agonists of the AP-1 signaling pathway - cell viability counter screen (AID 1159525; calls by dose curve; also: nearly all actives have a fitted effect of over 55% in size)
Method in brief: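 Each titration point was normalised to DMSO and tetra n-octyl ammonium bromide controls. The read was Cell Titer Glo luminescence after 30 min at RT, following 5 h compound exposure of ME-180 AP-1-bla cells at 37 °C.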

[7] = qHTS assay to identify small molecule agonists of the AP-1 signaling pathway (AID 1159526; calls by dose curve; also: % is scaled to controls: 0 for no effect and ±100 for the full control effect)
[8] = biological target: Retinoic acid receptor RXR-alpha (Homo sapiens) (UniProt P19793); test: qHTS assay to identify small molecule agonists of the RXR signaling pathway (AID 1159527; calls by dose curve; also: % is scaled to controls: 0 for no effect and ±100 for the full control effect; nearly all actives have a fitted effect of over 35% in size)
Chain of Retinoic acid receptor RXR-alpha (Homo sapiens) (P19793 whole entry, looked up): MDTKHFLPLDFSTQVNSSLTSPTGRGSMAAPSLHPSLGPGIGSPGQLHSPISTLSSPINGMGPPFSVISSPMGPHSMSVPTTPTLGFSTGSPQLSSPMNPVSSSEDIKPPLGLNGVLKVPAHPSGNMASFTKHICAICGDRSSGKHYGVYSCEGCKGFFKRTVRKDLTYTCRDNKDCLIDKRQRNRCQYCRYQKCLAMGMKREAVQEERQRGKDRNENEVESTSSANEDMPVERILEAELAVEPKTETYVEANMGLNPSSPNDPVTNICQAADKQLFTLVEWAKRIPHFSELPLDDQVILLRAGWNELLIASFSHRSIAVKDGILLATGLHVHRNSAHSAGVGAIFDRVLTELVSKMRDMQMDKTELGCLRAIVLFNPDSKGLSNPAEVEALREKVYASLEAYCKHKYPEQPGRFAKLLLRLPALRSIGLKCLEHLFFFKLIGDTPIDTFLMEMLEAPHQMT
Method in brief: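 Reporter activation is measured as beta-lactamase activity via FRET substrate cleavage (emission 460/530 nm) in HEK 293T cells expressing an RXR-alpha-driven bla construct, following 16 hr compound exposure at 37 C.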

[9] = qHTS assay to identify small molecule agonists of the RXR signaling pathway - cell viability counter screen (AID 1159529); also: series mostly up to about 77 µM; % is scaled to controls: 0 for no effect and ±100 for the full control effect; nearly all actives have a fitted effect of over 50% in size
Method in brief: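 Tox21 10K compounds were tested for cytotoxicity against GeneBLAzer RXR-alpha HEK 293T cells grown in 2% charcoal-stripped FBS. Exposure lasted 16 hr at 37 C, 5% CO2; viability read by CellTiter-Glo luminescence.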

[10] = qHTS assay to identify small molecule antagonists of the retinoid acid receptor (RAR) signaling pathway - cell viability counter screen (AID 1159551); also: % is scaled to controls: 0 for no effect and ±100 for the full control effect; nearly all actives have a fitted effect of over 35% in size
Method in brief: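 ATP-based viability, C3RL4 cells, 6 h at 37 C with 1 uM final retinol co-added after compound; luminescence read 30 min post CellTiter-Glo, RT.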

[11] = qHTS assay to identify small molecule agonists of the retinoic acid receptor (RAR) signaling pathway (AID 1159553); also: % is scaled to controls: 0 for no effect and ±100 for the full control effect
Method in brief: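 Quantitative high-throughput format: the Tox21 10K library was tested on C3RL4 RARE-luciferase cells for 6 hr at 37 C and 5% CO2, with luminescence measured after a 30 min room-temperature reagent step.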

[12] = qHTS assay to identify small molecule antagonists of the retinoid-related orphan receptor gamma (ROR-gamma) signaling pathway - cell viability counter screen (AID 1159520); also: % is scaled to controls: 0 for no effect and ±100 for the full control effect; nearly all actives have a fitted effect of over 50% in size
Method in brief: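 Tet-on ROR gamma CHO cells (1,000/well) were plated 4 hr, given compounds in DMSO for 2 hr at 37 C, then induced with 1 uM final doxycycline for 16 hr. Viability was read as ATP by CellTiter-Glo luminescence after 30 min.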

[13] = qHTS assay to identify small molecule antagonists of the estrogen related receptor (ERR) signaling pathway - cell viability counter screen (AID 1224818)
Method in brief: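 Quantitative high-throughput viability counter screen in ERR cells. Compounds (DMSO) incubated 17.5 h at 37 C; read-out was CellTiter-Fluor fluorescence.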

[14] = qHTS assay to identify small molecule agonists of the estrogen related receptor (ERR) signaling pathway (AID 1224820); also: % is scaled to controls: 0 for no effect and ±100 for the full control effect
Method in brief: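 After 6 h plating (2,000 cells/well) and 18 h compound treatment at 37 C, ERR cells were lysed with One-Glo and luminescence read after 30 min at room temperature.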

[15] = test system: estrogen-related receptor alpha (ERRalpha) with PGC-1alpha coactivator, human; test: qHTS assay to identify small molecule antagonists of the estrogen related receptor signaling pathway with the pleiotropic PPARgamma coactivator (PGC) (AID 1224821; calls by dose curve)
Method in brief: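 Luminescence from One-Glo luciferase reagent (30 min, room temperature) measured after 18 h compound treatment at 37 °C. Cells carry the PGC/ERR reporter and were seeded 6 h prior to dosing.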

[16] = qHTS assay to identify small molecule agonists of the estrogen related receptor signaling pathway with the pleiotropic PPARgamma coactivator (PGC) (AID 1224823); also: % is scaled to controls: 0 for no effect and ±100 for the full control effect
Method in brief: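 Luminescence from One-Glo reagent (30 min, room temperature) was read after 18 h compound treatment at 37 C of PGC/ERR cells plated 6 h beforehand; compounds delivered in DMSO by pin tool.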

[17] = qHTS assay to identify small molecule antagonists of the estrogen related receptor (ERR) signaling pathway from Tox21 library - cell viability counter screen (AID 1224834); also: % is scaled to controls: 0 for no effect and ±100 for the full control effect; nearly all actives have a fitted effect of over 30% in size
Method in brief: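 Compounds in DMSO were pinned onto ERR cells that had been incubated for 6 h, and the plates were held at 37 C for 17.5 h. CellTiter-Fluor reagent was then added and fluorescence was measured after 30 min.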

[18] = qHTS assay to identify small molecule agonists of the vitamin D receptor (VDR) signaling pathway - cell viability counter screen (AID 743224)
Method in brief: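 Compounds were pin-transferred onto VDR-bla cells plated 4 h earlier; following 16 h incubation at 37C, cell viability was quantified by CellTiter-Glo luminescence after 30 min at room temperature.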

[19] = qHTS assay to identify small molecule antagonists of the vitamin D receptor (VDR) signaling pathway - cell viability counter screen (AID 743225)
Method in brief: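 Cytotoxicity toward the VDR-bla HEK 293T line was scored by ATP-based CellTiter-Glo luminescence, read in the wells already used for the beta-lactamase readout after 16 h compound treatment under 3 nM 1-alpha,25-dihydroxyvitamin D3 stimulation.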

[20] = qHTS assay to identify small molecule antagonists of the retinoic acid receptor (RAR) signaling pathway (AID 1159552)
Method in brief: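 Overnight-plated C3RL4 reporter cells get compound, then retinol to 1 uM final; plates sit 6 hr at 37 C, 5% CO2. A luciferase reagent is added and light output recorded after 30 min at room temperature.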

Nc1cccc(O)c1
inactive: outcome [1] | outcome [2] | outcome [3] | Potency [4] | outcome [5] | outcome [6] | outcome [7] | Potency [8] | outcome [9] | outcome [10] | Potency [11]

C[C@@H](O)[C@H]1C(=O)N2C(C(=O)O)=C(SCCN=CN)C[C@H]12
inactive: outcome [1] | outcome [2] | outcome [3] | Potency [4] | outcome [12] | outcome [5] | outcome [7] | outcome [9] | outcome [10] | outcome [13] | outcome [14] | outcome [15] | outcome [16] | Potency [17]

CC(C)C[C@H](NC(=O)CNC(=O)[C@H](Cc1ccc(O)cc1)NC(=O)[C@H](CO)NC(=O)[C@H](Cc1c[nH]c2ccccc12)NC(=O)[C@H](Cc1cnc[nH]1)NC(=O)[C@@H]1CCC(=O)N1)C(=O)N[C@@H](CCCN=C(N)N)C(=O)N1CCC[C@H]1C(=O)NCC(N)=O (stereo in doubt)
inactive: Potency [18] | outcome [19] | outcome [1] | outcome [2] | outcome [3] | Potency [4] | outcome [5] | outcome [6] | outcome [7] | Potency [8] | outcome [9] | outcome [10] | Potency [11] | Potency [17]

OC[C@H](Cc1cccc(O)c1)[C@H](CO)Cc1cccc(O)c1
inactive: Potency [18] | outcome [19] | outcome [1] | outcome [2] | outcome [3] | Potency [4] | outcome [12] | outcome [5] | outcome [7] | outcome [9] | outcome [10] | Potency [17]

C=C(C)C(=O)OCC(C)(C)COC(=O)C(=C)C
inactive: Potency [18] | outcome [19] | outcome [1] | outcome [2] | outcome [3] | Potency [4] | outcome [5] | outcome [7] | outcome [9] | outcome [10] | Potency [17]

O=P(O)(O)OP(=O)(O)O
inactive: Potency [18] | outcome [19] | outcome [1] | outcome [2] | outcome [3] | Potency [4] | outcome [5] | outcome [6] | outcome [7] | Potency [8] | outcome [9] | outcome [10] | outcome [20] | Potency [11] | Potency [17]

CCCCCCN
inactive: Potency [18] | outcome [19] | outcome [1] | outcome [2] | outcome [3] | Potency [4] | outcome [5] | outcome [6] | outcome [7] | Potency [8] | outcome [9] | outcome [10] | Potency [17]

CC(C)C(=O)OCc1cccc(OC(=O)[C@@H]2N3C(=O)[C@@H](NC(=O)Cc4ccccc4)[C@H]3SC2(C)C)c1
inactive: Potency [18] | outcome [19] | outcome [1] | outcome [2] | outcome [3] | Potency [4] | outcome [5] | outcome [6] | outcome [7] | outcome [9] | outcome [10]

CC(C)N(c1ccccc1)C(C)C
inactive: Potency [18] | outcome [19] | outcome [1] | outcome [2] | outcome [3] | Potency [4] | outcome [5] | outcome [6] | outcome [7] | Potency [8] | outcome [9] | outcome [10]

CC(C)=O
inactive: outcome [1] | outcome [2] | outcome [3] | Potency [4] | outcome [5] | outcome [6] | outcome [7] | Potency [8] | outcome [9] | outcome [10] | Potency [11]

O=C(O)C(=O)Cc1ccccc1
inactive: Potency [18] | outcome [19] | outcome [1] | outcome [2] | outcome [3] | Potency [4] | outcome [5] | outcome [6] | outcome [7] | Potency [8] | outcome [9] | outcome [10] | outcome [20]

Cc1cc(NC(=O)C2=C(O)c3ccccc3S(=O)(=O)N2C)no1
inactive: Potency [18] | outcome [19] | outcome [1] | outcome [2] | outcome [3] | Potency [4] | outcome [5] | outcome [6] | outcome [7] | outcome [9] | outcome [10] | outcome [20] | Potency [11] | Potency [17]

COC(=O)C1CC(=O)C(C(=O)OC)CC1=O (configuration not stated)
inactive: viability change, negative = cytotoxic [19] 3.99% [at 6.95 µM] | activation [1] 0.23% [at 6.95 µM] | activity, negative = cytotoxic [2] 4.94% [at 6.95 µM] | activation [3] 4.12% [at 6.95 µM] | activity change, negative = cytotoxicity [4] 4.71% [at 6.95 µM] | activity change, negative = inhibition [5] 0.663% [at 8.39 µM] | viability change, negative = cytotoxic [6] 2.24% [at 6.97 µM] | activation [7] 1.04% [at 6.97 µM] | activity change, negative = cytotoxicity [9] 8.97% [at 6.97 µM] | activity change, negative = cytotoxicity [10] 3.23% [at 8.39 µM] | activity, negative = inhibition [20] -2.77% [at 8.39 µM]

CCOc1cc(NC(C)=O)ccc1C(=O)OC
inactive: Potency [18] | outcome [19] | outcome [1] | outcome [2] | outcome [3] | Potency [4] | outcome [5] | outcome [6] | outcome [7] | Potency [8] | outcome [9] | outcome [10] | Potency [17]

CCC(C)NC(N)=O (configuration not stated)
inactive: Potency [18] | outcome [19] | outcome [1] | outcome [2] | outcome [3] | Potency [4] | outcome [5] | outcome [6] | outcome [7] | Potency [8] | outcome [9] | outcome [10]

NCCS
inactive: Potency [18] | outcome [19] | outcome [1] | outcome [2] | outcome [3] | Potency [4] | outcome [5] | outcome [6] | outcome [7] | Potency [8] | outcome [9] | outcome [10] | outcome [13] | outcome [14] | outcome [15] | outcome [16] | Potency [17]

CC1(C)S[C@@H]2[C@H](N=CN3CCCCCC3)C(=O)N2[C@H]1C(=O)O
inactive: Potency [18] | outcome [19] | outcome [1] | outcome [2] | outcome [3] | Potency [4] | outcome [5] | outcome [6] | outcome [7] | Potency [8] | outcome [9] | outcome [10] | Potency [17]

From PubChem BioAssay (Tox21)
